Experimental data as given in ChEMBL document CHEMBL1961873, “Compounds: GSK PKIS; Assays: Nanosyn kinase panel” (2012).

Legend:
[1] = tested on: Epidermal growth factor receptor (Homo sapiens), P00533 [T790M]; details: at 1 µM
[2] = tested on: Epidermal growth factor receptor (Homo sapiens), P00533 [L858R,T790M]; details: at 0.1 µM
[3] = tested on: Epidermal growth factor receptor (Homo sapiens), P00533 [L858R,T790M]; details: at 1 µM
[4] = target: Ephrin type-A receptor 2 (Homo sapiens) (UniProt P29317); details: at 0.1 µM
[5] = target: Ephrin type-A receptor 2 (Homo sapiens) (UniProt P29317); details: at 1 µM
[6] = target: T1, Ephrin type-A receptor 3 (Homo sapiens) (UniProt P29320); details: at 0.1 µM
T1 sequence (whole entry): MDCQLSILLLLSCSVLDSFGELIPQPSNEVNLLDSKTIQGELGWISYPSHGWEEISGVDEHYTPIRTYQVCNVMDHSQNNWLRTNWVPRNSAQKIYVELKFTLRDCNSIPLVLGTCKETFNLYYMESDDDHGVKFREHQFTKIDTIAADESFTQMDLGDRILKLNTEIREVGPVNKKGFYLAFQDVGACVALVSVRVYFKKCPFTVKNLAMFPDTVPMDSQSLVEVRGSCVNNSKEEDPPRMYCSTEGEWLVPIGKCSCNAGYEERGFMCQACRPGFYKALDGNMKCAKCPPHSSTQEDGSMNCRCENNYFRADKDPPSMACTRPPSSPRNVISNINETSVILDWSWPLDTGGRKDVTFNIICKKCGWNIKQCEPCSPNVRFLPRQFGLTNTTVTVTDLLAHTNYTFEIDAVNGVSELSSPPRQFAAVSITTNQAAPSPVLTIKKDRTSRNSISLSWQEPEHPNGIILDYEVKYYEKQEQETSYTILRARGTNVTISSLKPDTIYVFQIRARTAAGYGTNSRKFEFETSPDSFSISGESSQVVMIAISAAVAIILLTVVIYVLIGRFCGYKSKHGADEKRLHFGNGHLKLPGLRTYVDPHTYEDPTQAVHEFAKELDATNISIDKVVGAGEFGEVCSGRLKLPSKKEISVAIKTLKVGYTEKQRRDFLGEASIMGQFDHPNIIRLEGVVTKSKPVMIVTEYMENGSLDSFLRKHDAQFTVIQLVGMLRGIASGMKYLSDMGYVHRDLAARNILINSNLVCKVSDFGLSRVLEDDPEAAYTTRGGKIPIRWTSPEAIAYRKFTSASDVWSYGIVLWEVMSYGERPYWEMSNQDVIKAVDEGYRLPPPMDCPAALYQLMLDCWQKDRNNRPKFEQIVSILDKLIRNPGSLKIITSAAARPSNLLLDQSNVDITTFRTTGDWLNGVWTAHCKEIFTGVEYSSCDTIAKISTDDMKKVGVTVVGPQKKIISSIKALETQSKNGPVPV

[7] = target: T1, Ephrin type-A receptor 3 (Homo sapiens); details: at 1 µM
[8] = target: Ephrin type-A receptor 4 (Homo sapiens) (UniProt P54764); details: at 0.1 µM
Chain of Ephrin type-A receptor 4 (Homo sapiens) (P54764 whole entry): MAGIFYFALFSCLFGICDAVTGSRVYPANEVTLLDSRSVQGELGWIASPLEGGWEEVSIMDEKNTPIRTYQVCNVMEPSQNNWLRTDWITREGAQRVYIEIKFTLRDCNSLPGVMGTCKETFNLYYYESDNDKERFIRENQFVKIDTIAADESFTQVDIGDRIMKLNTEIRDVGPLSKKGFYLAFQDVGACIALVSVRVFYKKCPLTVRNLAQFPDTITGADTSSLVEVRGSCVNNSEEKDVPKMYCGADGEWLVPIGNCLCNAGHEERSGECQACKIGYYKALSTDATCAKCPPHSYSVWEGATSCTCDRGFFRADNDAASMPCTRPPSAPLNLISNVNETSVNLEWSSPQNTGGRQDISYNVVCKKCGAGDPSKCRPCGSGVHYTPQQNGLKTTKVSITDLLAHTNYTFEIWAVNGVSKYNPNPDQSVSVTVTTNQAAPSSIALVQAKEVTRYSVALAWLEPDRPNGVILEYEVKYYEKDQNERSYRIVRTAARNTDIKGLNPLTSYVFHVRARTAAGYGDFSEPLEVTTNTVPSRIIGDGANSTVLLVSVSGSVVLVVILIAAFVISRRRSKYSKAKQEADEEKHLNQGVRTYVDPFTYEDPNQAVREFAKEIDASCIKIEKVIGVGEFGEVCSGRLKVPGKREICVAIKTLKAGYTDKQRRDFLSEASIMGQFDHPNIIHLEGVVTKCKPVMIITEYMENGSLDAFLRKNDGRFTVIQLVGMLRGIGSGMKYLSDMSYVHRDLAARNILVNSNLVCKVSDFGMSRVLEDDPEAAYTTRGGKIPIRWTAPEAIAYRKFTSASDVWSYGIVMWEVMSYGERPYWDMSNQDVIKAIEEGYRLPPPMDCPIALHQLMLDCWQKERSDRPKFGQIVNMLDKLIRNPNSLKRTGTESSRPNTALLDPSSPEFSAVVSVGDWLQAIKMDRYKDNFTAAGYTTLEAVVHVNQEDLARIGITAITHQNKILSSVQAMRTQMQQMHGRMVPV

[9] = target: Ephrin type-A receptor 4 (Homo sapiens) (UniProt P54764); details: at 1 µM
[10] = target: T2, Ephrin type-B receptor 2 (Homo sapiens) (UniProt P29323); details: at 0.1 µM
T2 sequence (whole entry): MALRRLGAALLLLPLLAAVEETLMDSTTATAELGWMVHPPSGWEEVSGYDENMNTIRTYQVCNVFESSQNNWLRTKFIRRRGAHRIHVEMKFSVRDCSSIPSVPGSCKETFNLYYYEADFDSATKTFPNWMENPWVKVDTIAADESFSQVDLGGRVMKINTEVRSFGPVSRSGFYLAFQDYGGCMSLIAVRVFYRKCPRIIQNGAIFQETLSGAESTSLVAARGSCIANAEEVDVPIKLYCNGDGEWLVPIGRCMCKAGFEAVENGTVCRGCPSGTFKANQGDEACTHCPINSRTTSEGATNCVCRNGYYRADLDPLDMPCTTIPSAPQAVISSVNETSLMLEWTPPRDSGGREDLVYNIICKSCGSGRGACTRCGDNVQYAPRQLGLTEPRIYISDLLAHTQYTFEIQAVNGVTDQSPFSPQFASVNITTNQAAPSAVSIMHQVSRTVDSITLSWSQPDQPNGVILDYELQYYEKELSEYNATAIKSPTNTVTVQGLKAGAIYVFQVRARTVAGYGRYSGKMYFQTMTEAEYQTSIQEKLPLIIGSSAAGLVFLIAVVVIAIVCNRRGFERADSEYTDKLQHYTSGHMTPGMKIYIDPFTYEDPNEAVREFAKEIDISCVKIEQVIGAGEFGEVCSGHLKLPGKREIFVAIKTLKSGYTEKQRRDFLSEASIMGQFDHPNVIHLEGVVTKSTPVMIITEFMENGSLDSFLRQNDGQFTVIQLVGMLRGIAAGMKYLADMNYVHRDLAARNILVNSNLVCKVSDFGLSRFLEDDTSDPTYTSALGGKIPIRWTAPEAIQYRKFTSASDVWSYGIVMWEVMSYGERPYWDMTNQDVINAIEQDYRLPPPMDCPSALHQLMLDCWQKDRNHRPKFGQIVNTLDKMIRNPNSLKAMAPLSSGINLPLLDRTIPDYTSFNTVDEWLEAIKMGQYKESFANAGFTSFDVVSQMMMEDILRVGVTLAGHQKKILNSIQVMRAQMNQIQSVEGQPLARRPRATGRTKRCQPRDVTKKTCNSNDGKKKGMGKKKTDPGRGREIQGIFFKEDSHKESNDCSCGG

[11] = target: T2, Ephrin type-B receptor 2 (Homo sapiens); details: at 1 µM
[12] = target: T3, Ephrin type-B receptor 3 (Homo sapiens) (UniProt P54753); details: at 0.1 µM
T3 sequence (whole entry): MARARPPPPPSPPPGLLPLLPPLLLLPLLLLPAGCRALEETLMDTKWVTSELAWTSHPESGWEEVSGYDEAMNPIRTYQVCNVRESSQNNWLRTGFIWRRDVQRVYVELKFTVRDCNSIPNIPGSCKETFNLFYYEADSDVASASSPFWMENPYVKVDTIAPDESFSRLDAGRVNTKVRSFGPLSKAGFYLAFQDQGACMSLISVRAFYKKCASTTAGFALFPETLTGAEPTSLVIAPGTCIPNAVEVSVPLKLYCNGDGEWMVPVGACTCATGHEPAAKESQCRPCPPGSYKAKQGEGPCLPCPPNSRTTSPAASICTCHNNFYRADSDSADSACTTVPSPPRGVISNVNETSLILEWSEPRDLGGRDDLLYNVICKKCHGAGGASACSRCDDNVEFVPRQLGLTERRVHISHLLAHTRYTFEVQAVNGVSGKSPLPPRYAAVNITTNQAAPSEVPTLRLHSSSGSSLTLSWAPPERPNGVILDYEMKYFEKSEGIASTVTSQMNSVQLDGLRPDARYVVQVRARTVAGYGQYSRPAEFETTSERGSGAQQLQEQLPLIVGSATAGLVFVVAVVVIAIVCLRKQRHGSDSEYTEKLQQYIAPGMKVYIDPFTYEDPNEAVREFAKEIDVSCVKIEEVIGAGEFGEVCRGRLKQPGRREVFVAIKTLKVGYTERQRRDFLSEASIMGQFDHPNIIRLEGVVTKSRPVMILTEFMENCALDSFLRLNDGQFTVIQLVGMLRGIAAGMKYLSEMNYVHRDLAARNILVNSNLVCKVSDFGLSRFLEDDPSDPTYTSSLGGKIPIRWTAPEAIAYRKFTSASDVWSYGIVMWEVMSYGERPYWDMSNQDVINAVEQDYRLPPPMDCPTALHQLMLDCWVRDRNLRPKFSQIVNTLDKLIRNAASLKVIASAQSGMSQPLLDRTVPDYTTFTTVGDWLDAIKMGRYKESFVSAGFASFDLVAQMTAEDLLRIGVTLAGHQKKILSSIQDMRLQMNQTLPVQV

[13] = target: T3, Ephrin type-B receptor 3 (Homo sapiens); details: at 1 µM
[14] = target: T4, Ephrin type-B receptor 4 (Homo sapiens) (UniProt P54760); details: at 0.1 µM
T4 sequence (whole entry): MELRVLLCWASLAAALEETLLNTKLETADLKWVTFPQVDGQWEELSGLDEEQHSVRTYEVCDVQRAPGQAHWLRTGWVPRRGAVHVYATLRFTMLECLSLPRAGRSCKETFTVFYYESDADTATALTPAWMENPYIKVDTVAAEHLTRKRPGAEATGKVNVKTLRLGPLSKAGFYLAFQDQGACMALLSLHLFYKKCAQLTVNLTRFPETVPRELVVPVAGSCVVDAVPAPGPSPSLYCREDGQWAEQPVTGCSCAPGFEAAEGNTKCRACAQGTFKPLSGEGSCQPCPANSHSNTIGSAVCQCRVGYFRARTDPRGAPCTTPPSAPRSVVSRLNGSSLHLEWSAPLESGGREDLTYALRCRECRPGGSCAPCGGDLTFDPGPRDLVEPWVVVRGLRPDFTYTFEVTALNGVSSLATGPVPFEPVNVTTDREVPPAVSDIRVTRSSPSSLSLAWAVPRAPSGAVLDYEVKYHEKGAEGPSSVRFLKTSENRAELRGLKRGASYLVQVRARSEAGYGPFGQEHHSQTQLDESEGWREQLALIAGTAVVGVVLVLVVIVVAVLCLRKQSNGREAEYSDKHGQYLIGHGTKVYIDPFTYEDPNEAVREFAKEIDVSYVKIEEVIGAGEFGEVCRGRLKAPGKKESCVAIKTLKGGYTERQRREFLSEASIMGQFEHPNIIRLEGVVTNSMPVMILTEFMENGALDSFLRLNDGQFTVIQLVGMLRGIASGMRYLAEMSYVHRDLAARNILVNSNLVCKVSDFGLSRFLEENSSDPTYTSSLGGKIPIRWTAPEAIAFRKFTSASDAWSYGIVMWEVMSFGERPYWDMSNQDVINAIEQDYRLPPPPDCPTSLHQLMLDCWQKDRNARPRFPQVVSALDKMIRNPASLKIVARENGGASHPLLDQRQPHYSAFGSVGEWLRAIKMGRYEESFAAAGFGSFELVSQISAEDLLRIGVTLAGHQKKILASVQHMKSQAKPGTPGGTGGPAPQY

[15] = target: T4, Ephrin type-B receptor 4 (Homo sapiens); details: at 1 µM
[16] = target: Receptor tyrosine-protein kinase erbB-2 (Homo sapiens) (UniProt P04626); details: at 0.1 µM
Chain of Receptor tyrosine-protein kinase erbB-2 (Homo sapiens) (P04626 whole entry): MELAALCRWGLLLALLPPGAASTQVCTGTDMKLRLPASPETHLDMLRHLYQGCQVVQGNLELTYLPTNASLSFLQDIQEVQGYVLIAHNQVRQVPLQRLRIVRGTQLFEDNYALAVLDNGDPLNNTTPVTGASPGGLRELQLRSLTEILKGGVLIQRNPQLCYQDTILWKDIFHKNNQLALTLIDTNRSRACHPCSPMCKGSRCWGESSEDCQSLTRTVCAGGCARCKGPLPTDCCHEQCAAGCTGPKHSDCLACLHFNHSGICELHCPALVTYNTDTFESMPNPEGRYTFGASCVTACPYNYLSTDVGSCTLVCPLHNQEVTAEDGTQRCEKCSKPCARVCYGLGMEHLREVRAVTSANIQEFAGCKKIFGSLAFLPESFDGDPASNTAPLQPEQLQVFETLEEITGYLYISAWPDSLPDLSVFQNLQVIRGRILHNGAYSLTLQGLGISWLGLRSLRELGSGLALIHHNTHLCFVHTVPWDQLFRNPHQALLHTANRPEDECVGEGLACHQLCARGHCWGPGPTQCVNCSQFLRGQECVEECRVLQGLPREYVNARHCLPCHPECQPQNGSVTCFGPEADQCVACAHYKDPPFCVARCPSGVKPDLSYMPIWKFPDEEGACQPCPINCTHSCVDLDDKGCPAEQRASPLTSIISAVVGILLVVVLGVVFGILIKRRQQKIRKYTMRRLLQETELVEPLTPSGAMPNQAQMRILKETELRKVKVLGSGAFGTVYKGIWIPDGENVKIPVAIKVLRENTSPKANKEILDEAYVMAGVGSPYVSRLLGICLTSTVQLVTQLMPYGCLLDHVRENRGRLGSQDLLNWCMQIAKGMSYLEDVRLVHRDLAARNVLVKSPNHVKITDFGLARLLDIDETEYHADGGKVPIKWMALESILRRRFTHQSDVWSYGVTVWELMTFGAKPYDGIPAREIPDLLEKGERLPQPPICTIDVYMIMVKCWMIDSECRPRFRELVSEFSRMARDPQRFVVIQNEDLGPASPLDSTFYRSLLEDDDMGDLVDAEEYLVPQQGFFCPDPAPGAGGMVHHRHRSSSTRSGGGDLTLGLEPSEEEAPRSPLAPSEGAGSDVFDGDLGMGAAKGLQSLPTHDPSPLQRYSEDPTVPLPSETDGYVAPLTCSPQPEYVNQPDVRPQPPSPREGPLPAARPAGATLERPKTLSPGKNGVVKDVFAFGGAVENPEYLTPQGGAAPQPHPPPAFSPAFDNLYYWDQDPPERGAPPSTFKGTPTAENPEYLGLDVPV

[17] = target: Receptor tyrosine-protein kinase erbB-2 (Homo sapiens) (UniProt P04626); details: at 1 µM
[18] = target: Receptor tyrosine-protein kinase erbB-4 (Homo sapiens) (UniProt Q15303); details: at 0.1 µM
[19] = target: Receptor tyrosine-protein kinase erbB-4 (Homo sapiens) (UniProt Q15303); details: at 1 µM
[20] = target: Tyrosine-protein kinase Fer (Homo sapiens) (UniProt P16591); details: at 0.1 µM;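 note: reported figures are averaged percent inhibition of FER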

Chain of Epidermal growth factor receptor (Homo sapiens), P00533 [T790M] (P00533 whole entry T790M): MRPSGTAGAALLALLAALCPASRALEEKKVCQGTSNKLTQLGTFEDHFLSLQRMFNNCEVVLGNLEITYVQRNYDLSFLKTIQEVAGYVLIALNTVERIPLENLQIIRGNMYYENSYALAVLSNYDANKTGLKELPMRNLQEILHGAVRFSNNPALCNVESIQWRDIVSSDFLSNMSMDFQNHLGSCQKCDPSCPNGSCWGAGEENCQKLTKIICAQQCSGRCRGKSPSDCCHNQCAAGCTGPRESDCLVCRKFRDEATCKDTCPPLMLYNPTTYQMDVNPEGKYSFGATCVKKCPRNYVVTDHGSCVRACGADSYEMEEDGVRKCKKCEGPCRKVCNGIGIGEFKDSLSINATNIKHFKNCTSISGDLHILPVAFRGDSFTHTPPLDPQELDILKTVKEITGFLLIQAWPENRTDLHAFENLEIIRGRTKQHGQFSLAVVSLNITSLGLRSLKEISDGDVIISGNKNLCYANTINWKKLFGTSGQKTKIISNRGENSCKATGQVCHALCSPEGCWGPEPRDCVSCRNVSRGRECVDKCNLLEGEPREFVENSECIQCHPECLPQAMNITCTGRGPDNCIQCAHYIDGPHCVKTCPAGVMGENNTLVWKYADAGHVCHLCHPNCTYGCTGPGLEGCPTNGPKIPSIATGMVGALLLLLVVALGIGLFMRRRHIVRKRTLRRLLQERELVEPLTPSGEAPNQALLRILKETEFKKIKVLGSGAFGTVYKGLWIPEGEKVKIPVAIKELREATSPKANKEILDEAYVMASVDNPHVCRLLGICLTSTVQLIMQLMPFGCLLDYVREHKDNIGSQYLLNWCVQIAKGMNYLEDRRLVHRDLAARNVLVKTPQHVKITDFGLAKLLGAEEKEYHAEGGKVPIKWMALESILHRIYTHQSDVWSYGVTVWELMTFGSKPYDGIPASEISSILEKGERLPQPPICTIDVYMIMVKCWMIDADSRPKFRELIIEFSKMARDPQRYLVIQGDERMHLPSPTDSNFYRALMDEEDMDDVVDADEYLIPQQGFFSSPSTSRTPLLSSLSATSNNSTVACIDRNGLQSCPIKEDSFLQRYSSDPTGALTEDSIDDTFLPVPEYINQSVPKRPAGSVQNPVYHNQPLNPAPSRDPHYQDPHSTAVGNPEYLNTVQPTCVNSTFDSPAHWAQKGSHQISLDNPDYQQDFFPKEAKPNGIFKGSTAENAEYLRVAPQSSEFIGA
Chain of Epidermal growth factor receptor (Homo sapiens), P00533 [L858R,T790M] (P00533 whole entry T790M/L858R, looked up): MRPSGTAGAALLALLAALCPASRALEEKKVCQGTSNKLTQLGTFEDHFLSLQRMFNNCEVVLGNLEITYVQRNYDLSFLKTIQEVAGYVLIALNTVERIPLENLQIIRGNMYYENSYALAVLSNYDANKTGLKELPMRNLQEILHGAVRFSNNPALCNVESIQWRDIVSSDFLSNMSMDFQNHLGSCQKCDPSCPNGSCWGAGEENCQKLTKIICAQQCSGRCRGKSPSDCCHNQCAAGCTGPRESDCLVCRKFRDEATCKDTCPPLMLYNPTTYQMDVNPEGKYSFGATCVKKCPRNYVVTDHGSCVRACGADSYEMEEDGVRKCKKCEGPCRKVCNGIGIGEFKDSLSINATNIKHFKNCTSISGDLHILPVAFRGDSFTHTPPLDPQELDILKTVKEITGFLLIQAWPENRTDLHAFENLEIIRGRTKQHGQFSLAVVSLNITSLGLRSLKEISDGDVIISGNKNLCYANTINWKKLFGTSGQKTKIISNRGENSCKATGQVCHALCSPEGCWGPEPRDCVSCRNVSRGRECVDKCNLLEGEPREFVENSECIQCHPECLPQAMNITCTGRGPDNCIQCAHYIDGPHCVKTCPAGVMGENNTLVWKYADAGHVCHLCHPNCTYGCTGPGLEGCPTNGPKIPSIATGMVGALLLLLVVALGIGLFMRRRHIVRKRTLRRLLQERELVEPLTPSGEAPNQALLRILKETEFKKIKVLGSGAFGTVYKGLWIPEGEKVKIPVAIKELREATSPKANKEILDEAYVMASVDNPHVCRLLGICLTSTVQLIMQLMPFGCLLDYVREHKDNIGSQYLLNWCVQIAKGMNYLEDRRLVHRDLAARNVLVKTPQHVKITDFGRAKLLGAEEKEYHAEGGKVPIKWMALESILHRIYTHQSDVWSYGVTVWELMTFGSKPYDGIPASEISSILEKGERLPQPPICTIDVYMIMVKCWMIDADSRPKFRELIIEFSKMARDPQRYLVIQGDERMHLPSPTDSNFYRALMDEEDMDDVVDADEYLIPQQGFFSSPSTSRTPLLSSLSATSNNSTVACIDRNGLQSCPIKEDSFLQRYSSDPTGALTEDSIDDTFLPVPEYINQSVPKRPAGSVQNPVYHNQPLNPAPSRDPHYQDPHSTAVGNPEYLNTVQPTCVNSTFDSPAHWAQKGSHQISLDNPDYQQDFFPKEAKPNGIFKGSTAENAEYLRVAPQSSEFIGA

| SMILES | inhibition [1] | inhibition [2] | inhibition [3] | inhibition [4] | inhibition [5] | inhibition [6] | inhibition [7] | inhibition [8] | inhibition [9] | inhibition [10] | inhibition [11] | inhibition [12] | inhibition [13] | inhibition [14] | inhibition [15] | inhibition [16] | inhibition [17] | inhibition [18] | inhibition [19] | inhibition [20] |
| --- | --- | --- | --- | --- | --- | --- | --- | --- | --- | --- | --- | --- | --- | --- | --- | --- | --- | --- | --- | --- |
| COc1ccc(COc2ccc(Cc3cnc(N)nc3N)cc2OC)cc1 | -2.86% | 2.14% | -1.75% | 2.27% | 2.74% | -0.07% | 0.08% | 1.25% | -0.14% | 1.4% | 8.3% | -1.18% | -4.82% | 0.94% | 3.27% | -1.55% | -2.79% | 3.15% | 3.43% | 2.14% |
| CC1=C(C(=O)Nc2ccc3[nH]ncc3c2)C(c2ccc3ccccc3c2)CC(=O)N1 (stereo not given) | 3.65% | 4.92% | 23.5% | -0.93% | 0.37% | 3.77% | 6.3% | 6.86% | 10.2% | 7.74% | 8.42% | 4.2% | 4.54% | 3.21% | 3.76% | 0.89% | 2.88% | 12.7% | 39.6% | 2.1% |
| O=C1NC(=O)C(c2ccc(Cl)cc2)=C1Nc1ccc(Cl)c(C(=O)O)c1 | -1.21% | -0.4% | -1.38% | -2% | -1.26% | -3.17% | -3.69% | -6.1% | -6.97% | -0.68% | 1.8% | -6.22% | -1.9% | -0.68% | -1.57% | -2.94% | -3.13% | -7.86% | -9.87% | 1.93% |
